Data as given in ChEMBL document CHEMBL4513216, “Probing the Open Global Health Chemical Diversity Library for Multistage-Active Starting Points for Next-Generation Antimalarials” (ACS Infect Dis, 2020).
In all, about 68,000 compounds went through this assay and about 2,700 (4%) showed an effect of 50% or more. The list comes from a sample in which strong results are over-represented; it also holds similar structures and randomly drawn compounds.

What follows are molecules tested on Plasmodium berghei (assay: Screen against P. berghei liver stage (PbLuc), transformed with Luciferase, at 2uM). Settings: tested at 2 uM.
Assay type: functional, HepG2

SMILES | INHIBITION
CCn1c(C)nnc1CN(C)C1CCN(CCn2cccn2)C1 (stereo unspecified) | -53.72%
CCCn1c(O)nnc1SCC1OCCc2ccccc21 (stereo unspecified) | -10.86%
COc1ccc2c(c1)sc(=NC(=O)CSCC(=O)Nc1nccs1)n2C | 54.16%
Cc1ccc(CN2CCn3c(C(=O)N(C)C)cnc3C2)cc1 | 7.77%
Cc1cnc2c(c1NCc1ccc(F)cc1)c(=O)n(C)c(=O)n2C | -5.61%
Cc1cc(C)n(CCC2CC(=O)Nc3cc(O)c(C)cc32)n1 (stereo unspecified) | -32.52%
CN(C(=O)c1ccon1)[C@@H]1CCC[C@@H](Oc2ccccc2)[C@@H]1O | 44.9%
CCc1nccn1C1CCCN(C(=O)c2ccc3nncn3c2)C1 (stereo unspecified) | -32.49%
Cc1ccc(CN2CCOCC2)cc1NC(=O)c1ccsc1 | 34.25%
Cc1ccccc1N1CCN(c2ccncn2)C(C)C1 (stereo unspecified) | -90.79%
CNC(=O)NC(=O)CN1CCN(CC(F)(F)F)CC1(C)C | 21.03%
O=C(CC1=CSC2=NCCN12)N1CCCC(CCc2cccc(F)c2)C1 (stereo unspecified) | -33.45%
O=C(c1ccc(NC2CC2)nc1)N1CCC(Nc2cccnn2)CC1 | 22.1%
CCC(CN1CCCC1)NC(=O)C1(c2cccc(F)c2)CC1 (stereo unspecified) | 6.64%
CN(Cc1ccc(Cl)s1)C(=O)Cn1nc(-c2ccc(F)cc2)oc1=O | 14.82%
Cc1cc(CS(=O)(=O)NC2CCCc3ccccc32)on1 (stereo unspecified) | 57.34%
COC(=O)CCNC(=O)c1coc(COc2ccc(F)cc2)n1 | 56.16%
Cc1nc(CN2CCOC(c3ccc(Cl)cc3)C2)oc1C (stereo unspecified) | 5.28%
COc1ccc(C)cc1Nc1nc2c(C)nn(C)c2c(=O)n1C | -103.52%
Cc1cc(N2Cc3cnn(CCO)c3C2)nc(-c2ccccc2O)n1 | 53.55%
O=C(C(c1ccc(F)cc1)N1CCCCC1)N1CCn2cncc2C1 (stereo unspecified) | 50.59%
COc1ccc(OCCN(C)CCCn2cnc3c(N)ncnc32)cc1 | 36.29%

SMILES | INHIBITION
O=C(NC1CCCC1)O[C@H]1COCCN(c2nc3ccccc3s2)C1 | 51.26%
Cc1ccccc1CS(=O)(=O)CC(=O)N(C)Cc1ccccc1 | 34.25%
CC1=Nc2c(c(=O)[nH]n2C(C)C)C(c2ccc3c(c2)n(C)c(=O)n3C)S1 (stereo unspecified) | 53.71%
Cc1ccsc1-c1nccn1CCN1CCCCC1CO (stereo unspecified) | -12.08%
CS(=O)(=O)N1CC[C@]2(O)CCN(CCCC(=O)c3ccccc3)C[C@@H]2C1 | -30.08%
Cc1ccc(CN(Cc2cc(C)no2)C2CC2)cc1 | 2.01%
CNC(=O)[C@H]1C[C@H]2CN(C(=O)Nc3ccccc3)C[C@@H]1O2 | 7.35%
COCc1cc(N2C[C@@H](C)[C@](O)(C3CC3)C2)ncn1 | 8.09%
CC(C)CNC(=O)CNc1c(NCc2ccco2)c(=O)c1=O | 10.93%
CNC(=O)[C@@H](C1CC1)N1CCC[C@H]1C(=O)NCC(C)C | 40.28%
O=C(NCC1Cn2nnc(-c3ccncc3)c2CO1)c1ccsc1 (stereo unspecified) | 31.96%
COc1ccc(F)cc1C(=O)N(C)[C@@H]1CC[C@@H](O)[C@@H]1O | 16.87%
O=c1cc(CN(CCO)C2CC2)nc2ccc(Cl)cn12 | -28.15%
COc1ccc(OC)c(CNCc2ccnc(N3CCOCC3)c2)c1 | -28.39%
CC(C)C(NC(=O)NCc1cccnc1N(C)C)c1cccs1 (stereo unspecified) | -16.65%
CC(C)(C)CC(=O)NCCn1nc(C2CCNC2)c2cccnc21 (stereo unspecified) | 21.13%
CCCN1C[C@H](NC(=O)c2ccccc2F)[C@@H](c2ccc(OC)cc2)C1 | 16.55%
CS(=O)(=O)NCCNC(=O)NC1(c2ccc(F)cc2)CCCC1 | 52.3%
COC(=O)CCC(=O)Nc1ccc(Br)c(C)n1 | 11.88%
CCOc1ccccc1CNC(=O)N(CC)C(C)c1cccnc1 (stereo unspecified) | 21.97%
N#Cc1ccc(N2CCC3(CC2)CC(Oc2cccnc2)CO3)cc1 (stereo unspecified) | 38.49%
CCN(CCCN1CCOCC1)C(=O)c1cnn(CC)c1 | 35.54%

SMILES | INHIBITION
COc1ccc(C2=CCN(C(=O)C3CCCN(C(N)=O)C3)CC2)cc1 (stereo unspecified) | -11.91%
c1cnc(N2CCC3(CCN(CC4CCOC4)CC3)CC2)nc1 (stereo unspecified) | 42.27%
O=S(=O)(Cc1ccc(F)c(Cl)c1)NC(CO)c1ccco1 (stereo unspecified) | 26.62%
CCO[C@H]1COC[C@@H]1NC(=O)c1c[nH]nc1C1CCCCC1 | -73.93%
CN(Cc1nnc(C2CC2)n1C)C1CCN(CCc2ccccc2)C1 (stereo unspecified) | -11.31%
CN(C)C(=O)CS(=O)(=O)Cc1ccn(-c2cccc(F)c2)n1 | -19.29%
Cc1cnn(C2CN(CC(=O)N(C)Cc3ccc(C)o3)C2)c1 | 62.51%
COc1c(CNC(C)c2sc(C)nc2C)c(C(C)C)nn1C (stereo unspecified) | 59.99%
Cc1nc(N(Cc2ccncc2)CC2CCCO2)c2ccsc2n1 (stereo unspecified) | -59.39%
Cc1ccsc1C(=O)N1CCCN(Cc2cscn2)CC1 | 29.12%
Cc1cc(C(=O)N2CCN(c3nc4c(C(C)C)cccc4s3)CC2)on1 | 61.06%
CCc1nccn1C1CCCN(C(=O)c2csc(COC)n2)C1 (stereo unspecified) | 24.15%
CC(C)CCc1nc(CN2CCOC(Cn3cncn3)C2)cs1 (stereo unspecified) | 7.13%
Cc1ccc(-c2ncc(CNc3cnccc3CO)s2)cc1 | -13.13%
Cc1nc(CN2CCCC(c3nc(C)n4c(C)c(C)sc34)C2)co1 (stereo unspecified) | -12.89%
OCCOc1cc(F)ccc1NCc1cccc(F)c1F | -19.62%
CCNC(=O)CCC(=O)NC(C)Cc1ccccc1Br (stereo unspecified) | -3.87%
CCCc1noc(CCC(=O)N2CCN(C)CC2c2ccccc2)n1 (stereo unspecified) | 35.56%
CN(C)c1nc2c(c(=O)[nH]1)CCN(C(=O)c1c[nH]c(=O)c(Cl)c1)C2 | 33.9%
CC(C)CNC(=O)CN1C=Nc2ccccc2S1(=O)=O | 21.89%
Cc1ncsc1C(=O)NC1CCN(Cc2ccc(C(N)=O)cc2)CC1 | -2.82%
CNC(=O)c1ccc(OC)c(NCc2ncc(-c3cccs3)o2)c1 | 2.67%
